In experiment [1] the target is human CYP2C9, CYP2C9 (gene 1559) (UniProt P11712). Description: NVS_ADME_hCYP2C9: NovaScreen (NVS) CYP450-related Enzyme Activity (ADME) Assay for human CYP2C9 (AID 2283108). In a few lines:
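Cell-free assay of recombinant human CYP2C9 produced in Sf9 cells, with enzyme activity read by fluorescence intensity 0.75 h after compound addition. Loss of signal versus an acetonitrile negative control indicates inhibition. Primary screen used 10 uM in duplicate; actives were retested in concentration series.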

Experiment [2] addresses Cytochrome P450 2C19 (Homo sapiens) (UniProt P33261). Description: NVS_ADME_hCYP2C19: NovaScreen (NVS) CYP450-related Enzyme Activity (ADME) Assay for human CYP2C19 (AID 2283113).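 For AC50: potency for inhibition seen as loss of fluorescent signal.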 In a few lines: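 Recombinant insect-cell-expressed enzyme, fluorescent substrate, 1 h after chemical addition, fluorescence intensity. Baseline = acetonitrile vehicle; activity scored as signal loss. Primary HTS single concentration 10 uM, duplicate; actives retested in concentration series.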

Experiment [3] addresses rat CYP2C12, Cyp2c12 (gene 25011) (UniProt P11510). As to the kind of experiment: NVS_ADME_rCYP2C12: NovaScreen (NVS) CYP450-related Enzyme Activity (ADME) Assay for rat CYP2C12 (AID 2283119). Put shortly:
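Cell-free recombinant rat CYP2C12 activity read by fluorescence 0.5 h after dosing; loss of signal versus acetonitrile control. Primary screen in duplicate at 10 uM; actives then run in concentration-response format.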

For experiment [4], the system named is rat CYP3A1, gene 25642. As to the kind of experiment: NVS_ADME_rCYP3A1: NovaScreen (NVS) CYP450-related Enzyme Activity (ADME) Assay for rat CYP3A1 (AID 2283126). In a few lines: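 Cell-free recombinant CYP assay with fluorescent substrate, read 0.5 h after dosing. Screened at 10 uM in duplicate, hits at up to 20 uM in concentration-response; loss of signal versus acetonitrile baseline.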

For experiment [5], the target named is human CYP2D6, CYP2D6 (gene 1565) (UniProt P10635). Description: NVS_ADME_hCYP2D6: NovaScreen (NVS) CYP450-related Enzyme Activity (ADME) Assay for human CYP2D6 (AID 2283107). In a few lines: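 Fluorescence intensity read 1 h post-dosing; insect-cell-expressed recombinant protein with fluorogenic substrate, no cells. Activity is scored as signal loss relative to acetonitrile baseline, first at a single 10 uM concentration in duplicate, then as concentration series for confirmed actives.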

The subject of experiment [6] is rat CYP2B1, gene 24300. Description: NVS_ADME_rCYP2B1: NovaScreen (NVS) CYP450-related Enzyme Activity (ADME) Assay for rat CYP2B1 (AID 2283117). Put shortly: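 Recombinant rat CYP2B1 with fluorogenic substrate, read at 0.75 h. Primary screen in duplicate at 10 uM; compounds meeting threshold (e.g., 30% inhibition) re-run in concentration-response up to 20 uM. Fitted against acetonitrile control.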

Experiment [7] concerns the target rat CYP2A2, Cyp2a2 (gene 24895) (UniProt P15149). As to the kind of experiment: NVS_ADME_rCYP2A2: NovaScreen (NVS) CYP450-related Enzyme Activity (ADME) Assay for rat CYP2A2 (AID 2283116). In a few lines:
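Cell-free recombinant rat CYP2A2 activity with fluorogenic substrate, fluorescence read 0.2 h after dosing. Chemicals screened at 10 uM in duplicate, hits then run in concentration-response up to 20 uM; signal loss versus acetonitrile baseline.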

For experiment [8], the target named is Cytochrome P450 3A4 (Homo sapiens) (UniProt P08684). Description: NVS_ADME_hCYP3A4: NovaScreen (NVS) CYP450-related Enzyme Activity (ADME) Assay for human CYP3A4 (AID 2283110). In a few lines:
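Cell-free assay using insect-cell-expressed human CYP3A4 with a fluorogenic substrate; fluorescence intensity was read 0.33 hour after dosing. Loss of signal relative to acetonitrile vehicle indicated inhibition. Primary single-concentration screen at 10 uM, in duplicate, then concentration series.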

For experiment [9], the target named is rat CYP2D2, Cyp2d26 (gene 25053) (UniProt P10634). As to the kind of experiment: NVS_ADME_rCYP2D2: NovaScreen (NVS) CYP450-related Enzyme Activity (ADME) Assay for rat CYP2D2 (AID 2283124). Put shortly:
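Recombinant rat CYP2D2 in a cell-free fluorogenic activity assay, fluorescence read 0.75 h after dosing. Primary screen in duplicate at 10 uM; actives re-run singly in concentration-response to 20 uM, relative to acetonitrile.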

Experiment [10] concerns the target rat CYP2D1, Cyp2d1 (gene 266684) (UniProt P10633). As to the kind of experiment: NVS_ADME_rCYP2D1: NovaScreen (NVS) CYP450-related Enzyme Activity (ADME) Assay for rat CYP2D1 (AID 2283122). In a few lines: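 Cell-free fluorescence enzyme-activity assay on extracted rat CYP2D1 protein, read 0.75 h after dosing. Primary screen in duplicate at 10 uM; qualifying chemicals then run in concentration-response to 20 uM max, loss-of-signal versus acetonitrile baseline.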

Several values for one entry are separate records, joined by “and”; a condition that tells them apart may be missing. Equal values may be shown once. Results filed as inconclusive are left out. Activity calls are given as the source filed them. Rule for the calls: active = hit-call score of the fitted dose curve at least 0.9, where 1 is the maximum; inconclusive = response in the unintended direction; inactive = score below 0.9.

rat CYP2D2, Cyp2d26 (gene 25053), sequence (P10634 whole entry, looked up): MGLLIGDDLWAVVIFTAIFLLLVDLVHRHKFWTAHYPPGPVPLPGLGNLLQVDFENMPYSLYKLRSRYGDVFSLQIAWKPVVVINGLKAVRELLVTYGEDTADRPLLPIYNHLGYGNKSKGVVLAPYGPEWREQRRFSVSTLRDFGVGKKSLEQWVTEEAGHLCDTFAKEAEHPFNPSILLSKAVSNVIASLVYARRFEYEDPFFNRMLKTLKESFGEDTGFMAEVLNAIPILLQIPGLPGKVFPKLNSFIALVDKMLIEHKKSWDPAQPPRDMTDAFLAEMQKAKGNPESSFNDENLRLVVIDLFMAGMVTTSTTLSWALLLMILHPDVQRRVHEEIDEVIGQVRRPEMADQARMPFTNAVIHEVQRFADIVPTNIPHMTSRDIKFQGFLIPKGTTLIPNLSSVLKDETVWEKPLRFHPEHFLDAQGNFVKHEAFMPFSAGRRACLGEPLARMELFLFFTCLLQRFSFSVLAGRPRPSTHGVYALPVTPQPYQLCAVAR
human CYP2D6, CYP2D6 (gene 1565), sequence (P10635 whole entry, looked up): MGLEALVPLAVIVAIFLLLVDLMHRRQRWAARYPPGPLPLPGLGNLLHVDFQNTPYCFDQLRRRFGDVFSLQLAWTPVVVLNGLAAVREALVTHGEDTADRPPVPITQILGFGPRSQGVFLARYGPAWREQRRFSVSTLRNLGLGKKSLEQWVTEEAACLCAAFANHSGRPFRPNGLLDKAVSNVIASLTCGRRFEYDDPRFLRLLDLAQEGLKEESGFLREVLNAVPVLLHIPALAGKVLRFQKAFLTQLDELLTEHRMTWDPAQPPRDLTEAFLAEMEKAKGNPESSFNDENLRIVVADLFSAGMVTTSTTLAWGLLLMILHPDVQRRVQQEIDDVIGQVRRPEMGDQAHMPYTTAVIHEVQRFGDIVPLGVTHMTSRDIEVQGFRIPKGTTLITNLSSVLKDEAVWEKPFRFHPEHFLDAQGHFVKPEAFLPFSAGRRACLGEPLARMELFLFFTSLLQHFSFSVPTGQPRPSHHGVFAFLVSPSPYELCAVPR
rat CYP2D1, Cyp2d1 (gene 266684), sequence (P10633 whole entry, looked up): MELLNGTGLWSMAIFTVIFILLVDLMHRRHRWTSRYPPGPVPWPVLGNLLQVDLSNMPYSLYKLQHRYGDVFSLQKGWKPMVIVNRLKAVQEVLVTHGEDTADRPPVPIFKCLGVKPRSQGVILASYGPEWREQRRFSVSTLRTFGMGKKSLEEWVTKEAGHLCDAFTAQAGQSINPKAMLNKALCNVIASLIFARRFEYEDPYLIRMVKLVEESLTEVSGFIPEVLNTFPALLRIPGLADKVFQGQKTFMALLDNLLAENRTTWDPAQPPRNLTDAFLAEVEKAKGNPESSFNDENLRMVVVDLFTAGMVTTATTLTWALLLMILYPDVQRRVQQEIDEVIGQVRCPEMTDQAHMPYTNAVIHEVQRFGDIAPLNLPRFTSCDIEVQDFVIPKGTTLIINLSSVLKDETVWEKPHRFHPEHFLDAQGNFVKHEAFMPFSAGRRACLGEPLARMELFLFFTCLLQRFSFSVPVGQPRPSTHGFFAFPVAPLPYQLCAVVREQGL
human CYP2C9, CYP2C9 (gene 1559), sequence (P11712 whole entry, looked up): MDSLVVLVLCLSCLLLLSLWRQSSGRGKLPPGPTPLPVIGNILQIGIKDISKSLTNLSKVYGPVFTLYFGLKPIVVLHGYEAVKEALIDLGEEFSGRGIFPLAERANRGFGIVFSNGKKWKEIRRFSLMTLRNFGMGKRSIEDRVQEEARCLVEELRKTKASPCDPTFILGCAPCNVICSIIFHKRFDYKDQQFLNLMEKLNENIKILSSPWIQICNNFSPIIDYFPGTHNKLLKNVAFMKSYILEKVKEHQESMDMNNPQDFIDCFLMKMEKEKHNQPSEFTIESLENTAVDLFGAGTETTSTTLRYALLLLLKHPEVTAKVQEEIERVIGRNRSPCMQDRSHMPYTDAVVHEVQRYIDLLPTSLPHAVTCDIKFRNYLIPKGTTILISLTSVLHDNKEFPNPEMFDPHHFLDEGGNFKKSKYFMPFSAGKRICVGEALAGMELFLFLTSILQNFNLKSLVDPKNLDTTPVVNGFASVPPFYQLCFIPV
rat CYP2A2, Cyp2a2 (gene 24895), sequence (P15149 whole entry, looked up): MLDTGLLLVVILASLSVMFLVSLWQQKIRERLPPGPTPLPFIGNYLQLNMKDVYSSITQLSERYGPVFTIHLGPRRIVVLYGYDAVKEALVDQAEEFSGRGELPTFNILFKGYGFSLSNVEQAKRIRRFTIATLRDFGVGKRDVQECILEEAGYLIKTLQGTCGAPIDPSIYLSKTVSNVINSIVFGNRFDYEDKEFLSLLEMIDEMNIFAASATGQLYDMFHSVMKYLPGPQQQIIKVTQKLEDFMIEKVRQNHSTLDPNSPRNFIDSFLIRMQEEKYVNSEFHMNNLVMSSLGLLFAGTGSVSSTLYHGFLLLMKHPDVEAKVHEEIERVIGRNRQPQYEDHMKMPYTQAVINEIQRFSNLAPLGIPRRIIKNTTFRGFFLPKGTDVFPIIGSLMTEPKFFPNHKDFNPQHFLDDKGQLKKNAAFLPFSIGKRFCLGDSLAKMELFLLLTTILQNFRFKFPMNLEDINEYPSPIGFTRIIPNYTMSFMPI
rat CYP2C12, Cyp2c12 (gene 25011), sequence (P11510 whole entry, looked up): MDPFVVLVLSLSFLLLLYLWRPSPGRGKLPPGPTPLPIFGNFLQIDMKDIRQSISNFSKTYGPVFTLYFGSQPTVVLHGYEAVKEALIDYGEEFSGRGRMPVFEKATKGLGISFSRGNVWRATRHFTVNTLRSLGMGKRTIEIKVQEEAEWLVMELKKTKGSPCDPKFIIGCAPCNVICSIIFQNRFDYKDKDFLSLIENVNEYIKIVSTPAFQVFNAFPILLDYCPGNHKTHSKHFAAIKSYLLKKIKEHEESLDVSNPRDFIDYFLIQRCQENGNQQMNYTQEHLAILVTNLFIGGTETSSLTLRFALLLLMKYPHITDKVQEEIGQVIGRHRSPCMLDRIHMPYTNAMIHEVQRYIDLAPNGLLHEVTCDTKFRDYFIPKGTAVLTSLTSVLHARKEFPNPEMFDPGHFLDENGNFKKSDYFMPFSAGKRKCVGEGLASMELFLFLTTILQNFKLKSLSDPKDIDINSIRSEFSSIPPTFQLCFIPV
Cytochrome P450 3A4 (Homo sapiens), sequence (P08684 whole entry, looked up): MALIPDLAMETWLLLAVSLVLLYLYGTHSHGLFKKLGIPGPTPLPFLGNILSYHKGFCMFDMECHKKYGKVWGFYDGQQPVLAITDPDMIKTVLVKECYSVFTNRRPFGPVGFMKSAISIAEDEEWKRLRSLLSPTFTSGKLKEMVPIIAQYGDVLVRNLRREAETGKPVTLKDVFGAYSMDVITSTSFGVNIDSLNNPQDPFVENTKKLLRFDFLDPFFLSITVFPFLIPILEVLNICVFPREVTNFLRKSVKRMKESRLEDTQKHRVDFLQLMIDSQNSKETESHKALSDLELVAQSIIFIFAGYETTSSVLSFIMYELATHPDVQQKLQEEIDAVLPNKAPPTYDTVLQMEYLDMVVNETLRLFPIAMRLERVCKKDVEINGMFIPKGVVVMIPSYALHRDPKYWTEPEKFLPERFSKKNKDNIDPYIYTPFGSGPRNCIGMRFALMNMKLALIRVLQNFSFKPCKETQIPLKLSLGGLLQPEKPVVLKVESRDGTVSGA

As to `COC(=O)N(C(=O)N1CO[C@@]2(C(=O)OC)Cc3cc(Cl)ccc3C2=N1)c1ccc(OC(F)(F)F)cc1`, the call in experiment [1] was inactive. Further, the AC50 was 0.102 µM (active) in [2] and 0.332 µM (active) in [3].

For the compound `C=CCOC(=O)C(C)(C)OC(=O)c1cc(-n2c(=O)cc(C(F)(F)F)n(C)c2=O)ccc1Cl`, the call in experiment [3] was inactive. For the same compound, the AC50 in [4] is 0.595 µM (active).

With `Cc1ccc(N=CN(C)C=Nc2ccc(C)cc2C)c(C)c1`, the compound was classed as inactive in experiment [5]. The results for the concentration at half-maximal activity (AC50) in experiment [2] and in experiment [4] were 5.27 µM (active) and 4.8 µM (active), respectively.

Consider `N#Cc1c(Cl)cccc1Cl`, for which the outcome in experiment [6] was inactive.

As to `O=C(Nc1ccccc1-c1ccc(Cl)cc1)c1cccnc1Cl`, the AC50 in experiment [2] is 0.661 µM (active).

With `CC1(C)C(C(=O)OC(C#N)c2cccc(Oc3ccccc3)c2)C1(C)C` (configuration not stated), the compound was called inactive in experiment [1]. Besides, the AC50 in experiment [2] is 13.8 µM (active).

Consider `CC(C)C1(C)N=C(c2ncccc2C(=O)O)NC1=O` (configuration not stated), for which the outcome in experiment [1] and in [6] was inactive. Further, the concentration at half-maximal activity (AC50) in [7] is 6.92 µM (active).

For the compound `Clc1nc(Cl)nc(Nc2ccccc2Cl)n1`, in [4], the compound was classed as inactive.

Consider `N#CN=C1SCCN1Cc1ccc(Cl)nc1`, for which the result in experiment [5] was inactive.

Consider `COP(=O)(OC)O/C(C)=C/C(=O)N(C)C`, for which, in experiment [2], the result was inactive.

For the compound `OC(c1ccc(Cl)cc1)(c1ccc(Cl)cc1)C(Cl)(Cl)Cl`, the call in [8] was inactive. In addition, the concentration at half-maximal activity (AC50) in experiment [2] was 0.806 µM (active).

`COC(=O)NC(=S)Nc1ccccc1NC(=S)NC(=O)OC`: the concentration at half-maximal activity (AC50) is 10 µM (active) in experiment [2] and 7.66 µM (active) in experiment [4].

Take `CCOC(=O)C(C)OC(=O)c1cc(Oc2ccc(C(F)(F)F)cc2Cl)ccc1[N+](=O)[O-]` (configuration not stated): the outcome in experiment [5] was inactive. Besides, in experiment [2], the concentration at half-maximal activity (AC50) was 4.01 µM (active).

Consider `Cn1c(-c2ccccc2)cc(-c2ccccc2)[n+]1C`, for which the AC50 in experiment [5] is 5.06 µM (active); in experiment [9], 5.35 µM (active).

Take `Nc1cnn(-c2ccccc2)c(=O)c1Cl`: the AC50 is 2.37 µM (active) in experiment [10] and 7.35 µM (active) in experiment [4].

As for `CCC(C)n1c(=O)[nH]c(C)c(Br)c1=O` (configuration not stated), the compound was classed as inactive in experiment [2]. Also, the AC50 in [10] was 3.93 µM (active).

Regarding `CS(=O)(=O)c1cc(C(F)(F)F)ccc1C(=O)c1cnoc1C1CC1`, the outcome in [5] was inactive.

`CCNC(=O)NC(=O)C(C#N)=NOC`: the compound was classed as inactive in experiment [6] and in [9].

For `Cc1c(COC(=O)[C@@H]2[C@H](/C=C(\Cl)C(F)(F)F)C2(C)C)cccc1-c1ccccc1`, the AC50 in experiment [2] was 12.9 µM (active). Moreover, in experiment [7], the compound was classed as inactive.

With `CC1(C)C(C=C(Cl)Cl)C1C(=O)OC(C#N)c1cccc(Oc2ccccc2)c1` (configuration not stated), the results for the AC50 in experiment [5], in experiment [1] and in [2] were 6.07 µM (active), 12.8 µM (active) and 7.55 µM (active), respectively.

As to `CCCN(CC)CC1COC2(CCC(C(C)(C)C)CC2)O1` (configuration not stated), the result in experiment [1], in experiment [7] and in experiment [6] was inactive. In addition, the concentration at half-maximal activity (AC50) in experiment [9] was 6.05 µM (active) and 2.09 µM (active).

`CC(C)=CC1C(C(=O)OCc2coc(Cc3ccccc3)c2)C1(C)C` (configuration not stated): the half-maximal activity concentration (AC50) in experiment [1] is 5.84 µM (active); in experiment [2], 8.7 µM (active); in experiment [10], 5.37 µM (active).

As for `COCC(=O)N(c1c(C)cccc1C)C(C)C(=O)OC` (configuration not stated), in experiment [4], the concentration at half-maximal activity (AC50) is 4.46 µM (active).

For the compound `COc1cc(OC)nc(NC(=O)NS(=O)(=O)c2ncccc2OCC(F)(F)F)n1`, the AC50 in [4] was 5.87 µM (active).

The values above are taken from PubChem BioAssay (EPA / NIEHS).
